Assay outcomes (PubChem)
A selection: hits, their analogues and other compounds. The true share with any hit is near 1.6%.
NPSR antag: qHTS Assay for Antagonists of the Neuropeptide S Receptor: cAMP Signal Transduction; hit rate 1% among 220,000; Q6W5P4; CHO-NPSR cells, cAMP TR-FRET, antagonist mode; Potency, µM (doses to about 38.3 µM), without a hit: at the highest dose activity change, negative = inhibition, actives largely listed as inhibitors; also: potency is read from the fitted curve at half-maximal effect; % is scaled to controls: 0 for no effect and ±100 for the full control effect; nearly all actives have a fitted effect of over 50% in size
Target sequence (Q6W5P4 whole entry, looked up): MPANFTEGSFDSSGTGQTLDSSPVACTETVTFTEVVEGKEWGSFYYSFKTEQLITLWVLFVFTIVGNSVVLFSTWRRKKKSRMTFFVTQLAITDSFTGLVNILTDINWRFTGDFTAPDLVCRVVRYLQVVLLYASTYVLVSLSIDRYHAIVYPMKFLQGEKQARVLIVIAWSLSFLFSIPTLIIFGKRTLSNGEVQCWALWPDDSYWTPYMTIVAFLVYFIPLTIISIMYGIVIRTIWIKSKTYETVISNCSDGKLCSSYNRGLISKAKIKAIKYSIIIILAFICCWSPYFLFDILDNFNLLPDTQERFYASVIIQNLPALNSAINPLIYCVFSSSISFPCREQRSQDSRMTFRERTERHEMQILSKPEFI
LMNA splice mod: qHTS Assay for Modulators of Lamin A Splicing; HeLa LMNA splicing GFP/RFP minigene ratio, 48 h; Potency, µM (top dose mostly 46.1 µM), for inactives: at the top dose ratio change, negative = inhibition, usual class: inhibitors; hit rate 0.01% among 200,000; AID 1487, 2009; active = well fitted inhibition curve with a large enough effect in the signal ratio, with a control signal flat, not every such curve was filed as active; inconclusive = small, poorly fitted or top-dose-only effect, or effect the other way, or a change in a side signal; the % refers to the signal ratio; also: potency is read from the fitted curve at half-maximal effect; % is scaled to controls: 0 for no effect and ±100 for the full control effect
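Read-out is the ratio of GFP to DsRed2 object intensity, acquired by 488 nm laser-scanning cytometry on HeLa lamin A-EGFP minigene reporter cells. Compound incubation 48 hrs at 37 °C in Opti-MEM with 2% FBS; DMSO 0.5% final.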
HttQ103 aggreg: qHTS Multiplex Assay to Identify Dual Action Probes in a Cell Model of Huntington: Aggregate Formation (GFP); AID 1688, 2009; PC12 HttQ103-GFP aggregates, Acumen cytometry, 40 h; Potency, µM (highest dose often 46.1 µM), for inactives: at the highest dose activity change, negative = inhibition, hits mostly inhibitors; hit rate 1.1% among 220,000; also: potency is read from the fitted curve at half-maximal effect; % is scaled to controls: 0 for no effect and ±100 for the full control effect; nearly all actives have a fitted effect of over 60% in size
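Multiplexed with ATP-based cell death, this channel scores GFP aggregates in PC12 cells expressing inducible HTTex1-Q103-GFP. Induction used 100 nM tebufenozide; compounds were tested in concentration series.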
IMPase Li inh: qHTS Assay for Identifying the Cell-Membrane Permeable IMPase Inhibitors: Potentiation with Lithium; hit rate 0.35% among 210,000; Potency, µM (top dose mostly 59.4 µM), inactives show at the top dose activity, negative = IMPase inhibition, most hits filed as inhibitors; CHO-M1 cells, IP1 TR-FRET (IP-One), carbachol + lithium; AID 1457, 2008;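 also: IP1 builds up when IMPase is blocked and the TR-FRET signal falls; potency is read from the fitted curve at half-maximal effect; plate controls were basal vehicle for no effect and high inhibitor control for full effect; nearly all actives have a fitted effect of over 50% in size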
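Lithium-sensitised IP1 accumulation assay; M1-expressing CHO cells treated 30 min at 37C with compound. Competitive antibody detection by time-resolved FRET followed a 10 min room-temperature lysis step.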
HTT cytoprotect: qHTS Multiplex Assay to Identify Dual Action Probes in a Cell Model of Huntington: Cytoprotection (ATP); hit rate 0.14% among 230,000; Potency, µM (doses to about 56.4 µM), inactives show cytoprotection (ATP increase), hits mostly activators; PC12 HTT-Q103 induced, cytoprotection, ATP luminescence, 40 h; AID 1471, 2008; also: potency is read from the fitted curve at half-maximal effect; % of control where 0% means no effect; nearly all actives have a fitted effect of over 45% in size
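Quantitative HTS on tebufenozide-induced (100 nM) PC12 cells expressing HTTQ103 exon 1–GFP; compounds tested as a concentration series; survival measured via cellular ATP.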
IMPase inh: qHTS Assay for Identifying the Cell-Membrane Permeable IMPase Inhibitors. CHO-M1 cells, IP1 accumulation, HTRF TR-FRET ratio. AID 901, 2007. 120,000 tested, under 10 active. Inositol monophosphatase 1 (Rattus norvegicus), P97697. inhibition (IP1 accumulation), % at 46.1 µM; active = well fitted curve in the direction sought with a large enough effect in the signal ratio, not every such curve was filed as active; inconclusive = small, poorly fitted or top-dose-only effect, or a change in a side signal; inactive = no such curve, though single readings can be large or run the other way; the % refers to the signal ratio;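 also: cells stimulated with carbachol in lithium chloride buffer; plate controls were DMSO basal wells for no effect and reference inhibitor wells for full effect; higher means more IMPase inhibition seen as more IP1 and lower FRET ratio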
Target sequence (P97697 whole entry, looked up): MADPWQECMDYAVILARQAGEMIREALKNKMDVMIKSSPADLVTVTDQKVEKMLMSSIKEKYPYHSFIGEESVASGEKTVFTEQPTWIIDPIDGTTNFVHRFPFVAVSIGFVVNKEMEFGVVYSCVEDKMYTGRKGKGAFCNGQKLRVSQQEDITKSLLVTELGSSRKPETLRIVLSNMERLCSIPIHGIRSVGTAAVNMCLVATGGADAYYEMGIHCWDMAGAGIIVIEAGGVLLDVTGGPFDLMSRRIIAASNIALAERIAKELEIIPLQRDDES
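Carbachol-driven Gq signalling in CHO-M1 cells (2000/well) generates IP1. Compounds that block IMPase raise IP1 and so reduce the FRET signal from Eu-anti-IP1 and d2-IP1 after a 10 min room-temperature lysis.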
* marks the source's active call; other numbers are inactive results; u = inconclusive; x = no result given; ! = not confirmed by another sample; [ ] = dose if it differs, or a comment. Unless noted, calls follow the shape of the dose curve; as a rule, active = well fitted curve in the direction sought with a large enough effect; inconclusive = small, poorly fitted or top-dose-only effect, or another doubt; inactive = no such curve, though single readings can be large; an effect the other way counts as inactive or inconclusive.

SMILES | NPSR antag | LMNA splice mod | HttQ103 aggreg | IMPase Li inh | HTT cytoprotect | IMPase inh
COc1ccc(C(=O)C[n+]2cc(-c3ccc(OC)cc3)n3c2CCCC3)cc1 | 4% | u | 10µM* | 20% | 3%[10 µM] | x
CCCCCCCCCCCCCCCCC(C(=O)O)C(O)(CC(=O)O)C(=O)O (stereo not given) | x | x | -5% | x | -30% | x
CC(C)(C)c1nc(NC(=O)Nc2ccccc2)sc1Br | -51% | x | 11µM* | 20% | -129% | x
COCC(=O)O[C@]1(CCN(C)CCCc2nc3ccccc3[nH]2)CCc2cc(F)ccc2[C@@H]1C(C)C | 10µM* | u | 7.9µM*! | 11% | -99% | -4
CC1(C)C(=O)C(c2ccccc2)=C2CN3C(=O)N(CCc4ccccc4)C(=O)C3(Cc3ccc(F)cc3)C=C21 (stereo not given) | x | x | x | 4% | -33% | x
CCN(CC)C(=O)c1sc(NC(=O)c2ccc(C)c([N+](=O)[O-])c2)c(C#N)c1C | 0%[46.1 µM] | -8% | 13µM* | 6%[38.3 µM] | -45% | 4
COc1ccc(N2CCN(C(=O)CSc3nnc4n3C(C)(C)Cc3ccccc3-4)CC2)cc1 | -26%[46.1 µM] | u | u | -2%[38.3 µM] | -17%[1.9 µM] | -4
Cc1cccc(C)c1OC[C@@H](N)C(C)C | x | x | x | x | -4%[1.9 µM] | 1
Cn1c(N)c(N2CCCCC2)c(=O)n(CC(=O)Nc2ccc(Cl)c(Cl)c2)c1=O | -14%[46.1 µM] | -17% | -8% | 9%[38.3 µM] | -13% | -1
C[C@@H]1O[C@@H](n2cc(F)c(=O)[nH]c2=O)[C@H](O)[C@@H]1O | x | x | x | x | -37%[1.9 µM] | 5
COc1ccc(S(=O)(=O)N2CCC(c3cc(-c4cccc5ccccc45)n[nH]3)CC2)cc1 | -22%[46.1 µM] | -1% | u | 4%[38.3 µM] | -54% | 9
CN(c1ncnc(N)c1[N+](=O)[O-])C1CCS(=O)(=O)C1 (stereo not given) | 21% | x | 4.5µM* | 2% | -12% | x
CCC(Sc1nc(C)cc(=O)[nH]1)C(=O)Nc1nc(-c2ccccc2)cs1 (stereo not given) | 24%[46.1 µM] | u | u | 36%[38.3 µM] | -19% | -1
CC1(C)CC2/C(CO)=C/C=C/[C@](C)(O)CC[C@]21O (stereo not given in full) | x | 6% | x | 6% | x | x
CC1(C)CC(=O)C2=C(C1)OC1=C(C(=O)CC(C)(C)C1)C2c1ccc(O)cc1O | 13µM* | u | u | -3%[38.3 µM] | -87% | 11
Cc1cc(C(=O)CSc2nc(N)cc(=O)[nH]2)c(C)n1CCc1ccc(F)cc1 | -21%[46.1 µM] | u | u | 12%[38.3 µM] | -48% | 4
CCCOc1ccc(/C(O)=C2/C(=O)C(=O)N(CCOC)C2c2cccnc2)cc1 (stereo not given) | u | u | 0% | 11µM* | -6%[0.074 µM] | -12
COc1cc(C(N)=O)ccc1OCc1ccccc1 | -12%[46.1 µM] | 4% | 4% | -2%[38.3 µM] | -29% | 2
Cc1ccc(C)c(/C(O)=C2\C(=O)C(=O)N(Cc3cccnc3)C2c2cccnc2)c1 (stereo not given) | -7%[46.1 µM] | 21% | 2% | 7.1µM* | -8% | -24
CCN(CC)CCN(C(=O)c1ccc(S(=O)(=O)N2CCCCC2)cc1)c1nc2cc3c(cc2s1)OCO3 | 10µM* | x | u | 15% | x | x
CCOC(=O)Cc1csc(-n2sc3ccccc3c2=O)n1 | -3%[46.1 µM] | -7% | 38% | 7.9µM* | -26%[10 µM] | u
O=C(Nc1ccccc1)Nc1nnc(CSCc2ccccc2Cl)s1 | -15% | u | u | 9% | 5%[10 µM] | 3
COc1ccc(Oc2nccc(-c3ccc(F)cc3)c2C#N)cc1 | u | 2% | -7% | 28µM* | -1% | u
C/C1=C2/[N-]C(C(CC(N)=O)[C@@]2(C)CCC(=O)NCC(C)OP(=O)([O-])O[C@H]2[C@@H](O)[C@@H](n3cnc4cc(C)c(C)cc43)O[C@@H]2CO)[C@]2(C)N=C(/C(C)=C3N=C(/C=C4N=C1C(CCC(N)=O)C\4(C)C)[C@@H](CCC(N)=O)[C@]\3(C)CC(N)=O)[C@@H](CCC(N)=O)[C@]2(C)CC(N)=O.CC(=O)O.[Co] (stereo not given in full) | x | x | 1% | x | 3% | x
CC(C)c1ccccc1-n1c(SCc2cc(=O)oc3ccc4ccccc4c23)nnc1-c1cccnc1 | 10µM* | u | 13% | 7% | -15%[10 µM] | 3
SMILES | NPSR antag | LMNA splice mod | HttQ103 aggreg | IMPase Li inh | HTT cytoprotect | IMPase inh
C#C[C@]1(O)CC[C@@H]2[C@H]3CCC4=Cc5oncc5C[C@]4(C)[C@@H]3CC[C@@]21C | x | u | x | x | 10%[40.3 µM] | x
OCc1cn(-c2ccccc2)nc1-c1ccc(-c2nn(-c3ccccc3)cc2CO)cc1 | u | 2% | 16% | 28µM* | -12% | 0
Cc1cc(-c2ccccc2)nc(N/N=C/c2ccc([N+](=O)[O-])cc2)n1 | -9% | 3% | 0.028µM* | 10% | x | x
Cc1ccccc1C(=O)Nc1cccc(C(=O)N/N=C/c2cc(Cl)cc([N+](=O)[O-])c2O)c1 | -6% | x | 2.8µM* | -8% | -8% | x
CCCNC(=O)Nc1ccc(F)c(Cl)c1 | 12% | x | -9% | 1% | -20% | x
CC(C)n1c(NCCc2ccccc2)nc2c1c(=O)n(C)c(=O)n2C | 4% | u | 11µM* | 16% | 29%[10 µM] | u
O=C(Oc1c(CN2CCOCC2)cc(Cl)c2cccnc12)c1ccccc1Cl | 7.9µM* | u | u | 19% | -120% | x
N#Cc1c(-c2ccccc2)nc(SCC(=O)Nc2nnc(C(F)(F)F)s2)[nH]c1=O | -44% | -3%[9.22 µM] | 9% | 11µM* | -21% | x
CC(=O)N1c2ccccc2CC1C(=O)N1CCN(c2ccccc2)CC1 (stereo not given) | x | -4%[46 µM] | x | x | x | x
CCOc1cc(C(=S)N2CCCC2)ccc1OCC(=O)Nc1c(C)cc(C)cc1C | -12%[46.1 µM] | -5% | -1% | 5% | 11%[10 µM] | -5
Oc1ccc2ccccc2c1/C=N/Nc1ccccc1 | 1% | 4% | u | 1% | 42%[10 µM] | -1
c1ccc(C[n+]2cccc3c4ccccc4ccc32)cc1 | 3%[46.1 µM] | 9% | 28µM* | 25%[38.3 µM] | -65% | 16
N#Cc1c(NCc2ccccc2)ccnc1NCc1cccnc1 | -7%[46.1 µM] | u | 22µM* | 44%[38.3 µM] | 11%[10 µM] | -8[1.84 µM]
Cc1noc(C)c1S(=O)(=O)Nc1ccc(C(=O)N2CCN(c3cccc(Cl)c3)CC2)cc1 | -18%[46.1 µM] | u | u | 37%[38.3 µM] | 1% | 7
O=[N+]([O-])c1ccc(O)c(N=Cc2sc3ccccc3c2O)c1 | -18% | -8% | 7.9µM* | 34% | x | x
Cc1ccc(S(=O)(=O)NCc2ccc(C(=O)N3CCN(c4ccccn4)CC3)cc2)cc1 | -26%[46.1 µM] | u | 8% | -7%[38.3 µM] | -5% | 4
O=C(Nc1ccccn1)c1cc(-c2cccnc2)nc2ccc(Br)cc12 | u | -5% | 10% | 11µM* | 26%[10 µM] | u
CCOC(=O)c1c(NS(=O)(=O)c2cccc(OC)c2)sc2c1CCC2 | u | -14% | -6% | 20%[38.3 µM] | 14µM* | 15
CCOC(=O)c1ccc(COC(=O)CCc2nc3ccccc3[nH]c2=O)o1 | -6%[46.1 µM] | 16% | 2.8µM* | -1%[38.3 µM] | -7%[10 µM] | -5
Cn1cc(Cl)c(-c2n[nH]c(=S)n2-c2ccc(F)cc2)n1 | -9% | 6% | 13% | u | 14%[10 µM] | x
Cc1[nH]c2ccccc2c1SCCNC(=O)c1ccc(Br)o1 | -18%[46.1 µM] | u | 25µM* | 7% | -20%[10 µM] | -2
